The entries come from a sample that favours hits as a whole.
ST2 inh = inhibitors of human ST2 (IL1RL1) binding to IL-33, primary screen, biochemical, AlphaLISA; Interleukin-1 receptor-like 1 (Homo sapiens), Q01638; AlphaLISA ST2-Fc/biotin-IL-33 interaction, 1 h; inhibition, % for hits at 17 µM; hit rate 2.3% among 78,000; AID 1259354, 2018; in the data active means inhibition above about 30%
Target sequence (Q01638 whole entry, looked up): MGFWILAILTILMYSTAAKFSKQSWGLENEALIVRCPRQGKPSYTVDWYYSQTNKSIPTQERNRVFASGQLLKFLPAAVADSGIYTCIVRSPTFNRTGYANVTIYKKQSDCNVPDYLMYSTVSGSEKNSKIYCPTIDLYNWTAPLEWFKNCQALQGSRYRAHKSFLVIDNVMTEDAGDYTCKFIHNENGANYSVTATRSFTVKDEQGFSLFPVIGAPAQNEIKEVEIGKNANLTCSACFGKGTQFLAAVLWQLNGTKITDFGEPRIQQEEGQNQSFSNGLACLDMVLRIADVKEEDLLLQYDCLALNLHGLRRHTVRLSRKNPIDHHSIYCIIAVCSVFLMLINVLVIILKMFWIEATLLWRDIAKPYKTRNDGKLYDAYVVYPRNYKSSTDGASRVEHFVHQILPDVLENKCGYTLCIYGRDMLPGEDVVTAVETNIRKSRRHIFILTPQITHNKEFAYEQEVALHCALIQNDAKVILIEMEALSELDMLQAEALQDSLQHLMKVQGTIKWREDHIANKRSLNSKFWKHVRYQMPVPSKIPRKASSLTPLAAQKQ
Each line names hits and unclear results; the compound was inactive in the other large screens; ! = repeats disagree.

COc1ccc(-c2cc(C(F)(F)F)nc(S[C@H]3C[C@@H](O)[C@@H]4OC[C@H]3O4)n2)cc1	none
CCN(CC)CC(=O)Nc1ccccc1C(=O)Nc1ccccc1	none
O=[N+]([O-])c1cc([N+](=O)[O-])c2c(OCc3ccccc3)nsc2c1	ST2 inh 43%
N#CC1=C(N)OC2=C(C(=O)CCC2)C1c1ccc(OC(=O)c2ccccc2)cc1 (stereo not drawn)	none
O=C(COC(=O)c1ccccc1O)c1ccc(Br)cc1	ST2 inh 90.0%
Oc1oc(-c2ccccc2)nc1C=Nc1cccc(F)c1	none
CCNC(=O)[C@@H]1C[C@@H](N)CN1C(=O)Cn1nc(C)c(CC)c1C	none
Cc1ccc(S(=O)(=O)NC2=NCN(c3cccc([N+](=O)[O-])c3)CN2)cc1	none
Cc1ccc(S(=O)(=O)N2CCN(c3ccc([N+](=O)[O-])c(N4CCOCC4)c3)CC2)cc1	none
COc1ccc(Cl)cc1NC(=O)c1cc2c(=O)n3cccc(C)c3nc2s1	none
COc1ccc(/C=C2\SC(N3CCCCC3)=NC2=O)cc1OC	none
Oc1oc(-c2ccc(Cl)cc2)nc1C=Nc1ccccc1Br	ST2 inh 31%
CCOc1ccc(NC(=O)c2ccccc2OCC)c([N+](=O)[O-])c1	ST2 inh 42%
CCOc1ccc(Br)cc1/C=C(\C#N)c1nc2ccccc2[nH]1	none
O=C(Nc1ccccc1)N1C[C@@H]2C[C@H](C1)c1ccc(-c3ccc(OC(F)(F)F)cc3)c(=O)n1C2	ST2 inh 33%
COc1ccc(NC(=O)Cc2ccc(Br)cc2)cc1	none
O=C(O)c1ccccc1C1CCN(C(=O)c2ccccc2-c2ncn[nH]2)C1 (stereo not drawn)	none
CN(Cc1ncc[nH]1)C(=O)CCN1CCCCO1	none
Cc1nc(CCN)cc(N2CCN(c3ccncc3C)CC2)n1	none
O=C(Nc1c2c(nn1-c1ccc(Cl)cc1)CSC2)c1ccccc1F	none
C=CCN(CC=C)C(=O)Nc1cccc(Cl)c1	none
O=C1C2C3c4ccccc4C(c4ccccc43)C2C(=O)N1c1ccc2c(c1)OCO2 (stereo not drawn)	none
Cn1c(CN2CCN(Cc3ccccc3)CC2)nc(=O)c2ccccc21	none
Cc1ccc(N2CCn3c2nc2c3c(=O)n(Cc3ccccc3F)c(=O)n2C)cc1	none
CCOc1ccc(/C=C2\N=C(c3ccc(Br)cc3)OC2=O)cc1	none
N#CSC(C#N)Cc1ccc([N+](=O)[O-])cc1 (stereo not drawn)	ST2 inh 51.0%
O=C(c1ccc(S(=O)(=O)N2CCCC2)cc1)N1CCN=C1SCc1ccc(Cl)cc1	none
Cc1ccc(C(=O)Nc2nc3ccc4sc(C)nc4c3s2)cc1	ST2 inh 42%
O=C(O)Cc1ccccc1[N+](=O)[O-]	none
COc1ccc(N2C(=O)C3C(c4ccc(F)cc4)OC4(C(=O)c5ccccc5C4=O)C3C2=O)cc1 (stereo not drawn)	none
CCN(CCc1nc2ccc(F)cc2[nH]1)C(=O)c1c[nH]c(=O)[nH]1	none
COc1cc(OC)cc(C(=O)OCc2nc3ccccc3s2)c1	none
O=C(Nc1ccccn1)c1ccc2c(c1)C(=O)N(c1cccc([N+](=O)[O-])c1)C2=O	ST2 inh 30.0%
N#C/C(=C\c1ccc(Br)cc1)c1nc(C2CC2)cs1	ST2 inh 49%
Cc1cccc(N=Cc2nc(-c3ccc(Cl)cc3)oc2O)c1	none
O=[N+]([O-])c1cccc(C(=Nc2ccccc2)NO)c1	none
Fc1ccc(Nc2nc(-c3ccc(Cl)cc3)cs2)cc1	none
COc1ccc(C(=O)NC[C@H]2O[C@@H](CO)[C@@H](O)[C@H]2N2CCN(c3cccc(C(F)(F)F)c3)CC2)cc1	none
COc1ccc(C2C3C(=O)NC(=O)C3ON2c2ccc(Cl)cc2)cc1 (stereo not drawn)	ST2 inh 31.0%
COc1ccc2c(c1OC)C(=O)N(c1nc(-c3ccc(C)cc3)cs1)C2=O	none
O=C(O)CCC(=O)N[C@H]1CCN2C(=O)c3cc(-c4ccccc4)ccc3NC(=O)[C@H]12	none
CCOc1ccccc1N1CCN(C2CC(=O)N(c3ccccc3)C2=O)CC1 (stereo not drawn)	none
COc1cc(NC(=O)c2cc3cc4ccc(Cl)cc4nc3o2)cc(OC)c1OC	none
CCc1ncc(C(=O)NC23C[C@H]4C[C@@H](C2)CC(n2nnc(C)n2)(C4)C3)cn1	none
COc1cccc(-c2ccnc(-n3ncc(C(=O)N4CCN(c5ccccc5)CC4)c3C3CC3)n2)c1	none
CC1(C)CCN2CCC(C)(C)c3c(O)ccc1c32	ST2 inh 73%
COc1ccc(-c2cc(=O)c3cc(F)ccc3o2)cc1OC	none
O=C(Cn1nc(-c2ccccc2)nc1-c1ccccc1)Nc1ccc(Br)cc1	none
C=CCn1c(CCCNC(=O)c2ccc(Cl)cc2)nc2ccccc21	none
CCOc1ccc(-c2nc3s/c(=C\C=C\c4ccccc4OC)c(=O)n3n2)cc1	none
O=C1NN(c2ccc(F)cc2)C(=O)/C1=C\c1cccn1-c1ccc([N+](=O)[O-])cc1	ST2 inh 31%
CC(C)c1ccc(NC(=O)O[C@@H]2CO[C@H]3[C@@H]2OC[C@@H]3NC(=O)Nc2cccc(C#N)c2)cc1	none
COc1ccccc1N1CCN(c2ncnc3sc(C(=O)O)c(C)c23)CC1	ST2 inh 40%!
COc1ccc(C)cc1NC(=O)c1ccc(N(Cc2ccccc2Cl)S(C)(=O)=O)cc1	none
CCN(CC)c1ccc(N)c(C)c1	ST2 inh 53%
COc1ccc(C2SCCN2S(=O)(=O)c2ccc([N+](=O)[O-])cc2)cc1OC (stereo not drawn)	none
Cn1c(=O)c(N)c2c3c(cccc31)C(=O)c1ccccc1-2	ST2 inh 31%
Cn1ncc2c(NCc3n[nH]c4c3CCCCC4)nc(-c3cccnc3)nc21	none
COc1ccc(CN2CC[C@H](c3nnc(-c4cccnc4)o3)C2)cc1	none
CCn1c(C2CCCN(Cc3c(Cl)cncc3Cl)C2)nn(C)c1=O (stereo not drawn)	none
COc1ccc(-c2csc(/C(C#N)=C\Nc3cccc(C(F)(F)F)c3)n2)cc1OC	none
COc1ccc(S(=O)(=O)N2C[C@@H]3C[C@H](C2)c2ccc(-c4ccc(OC(F)(F)F)cc4)c(=O)n2C3)cc1	none
CC(=O)c1cc(C#N)c(SCc2ccc(Cl)c(Cl)c2)nc1C	none
CC1CCN(S(=O)(=O)c2ccc3c(c2)N(CC(=O)NC2CCCC2)C(=O)CS3)CC1	none
Cc1cc(C)nc(N=C(N)NN2CCN(C)CC2)n1	none
CCN1CCN(C(=O)CNS(=O)(=O)c2cccs2)CC1	none
O=C(Nc1cnn(Cc2ccc(F)cc2)c1)c1cc(-c2cccc(Cl)c2)on1	none
CSc1ncc(CN2CCC(n3nccc3NC(=O)CCc3ccccc3)CC2)cn1	none
Cc1c(-c2ccc(Br)cc2)[n+](=O)c2c(n1[O-])CCC2	none
CSC1=N/C(=C\c2ccc(C(=O)O)cc2)C(=O)S1	none
Cc1[nH]nc(-c2ccccc2)c1Br	none
Nc1c(C(=O)Nc2ccc(F)c(Cl)c2)nnn1Cc1ccc(Cl)cc1	none
COc1ccc(-c2cc(-c3c(O)ccc4ccccc34)[nH]n2)cc1	none
Cn1c(=O)c2c(-c3ccccc3)n(N)cc2n(C)c1=O	none
COc1cc(/C=C2\C=C(c3ccc(Cl)cc3)OC2=O)cc(I)c1OC	none
CC(C)(C)c1nnc(Nc2cccc(F)c2)[nH]c1=O	none
O=C(Nc1ccccn1)c1cccc(S(=O)(=O)N2CCCCC2)c1	none
CCCc1nc(C)cc(N2CCCC(C(=O)NCCCO)C2)n1 (stereo not drawn)	none
Cc1ccc(S(=O)(=O)Nc2cccc(C)c2C)cc1[N+](=O)[O-]	none

Bioassay records deposited in PubChem BioAssay by Paczesny and Yang Labs, IUPUI and University of Michigan.
